Bioassay records (PubChem BioAssay)
TCR activator: Activators of T cell receptors: qHTS campaign; primary human leukocytes, anti-CD3, IL-2 HTRF, 48 h; Potency, µM (doses to about 9.22 µM), for inactives: at the highest dose activation of IL-2 secretion, hits mostly activators; 330,000 tested, under 10 active; AID 504894, 2011; further: % of control where 0% means no effect
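Using a-CD3 beads without co-stimulation, primary human leukocytes were exposed to compounds for 48 hr. An HTRF IL-2 kit measured the cytokine, with europium-to-d2 energy transfer producing emission at 665nm upon 320nm excitation.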
PINK1 expr mod: A Quantitative High throughput Screen to Identify Chemical Modulators of PINK1 Expression; PINK1 immunofluorescence, high-content cytometry, 24 h; Potency, µM (titrated, usually from 76.6 µM), for the others: at the highest dose activation (PINK1 increase), hits mostly activators; 0.2% of 410,000 active; AID 624263, 2012; active means well fitted activation curve with a large enough effect; inconclusive means small, poorly fitted or top-dose-only effect; cell line not stated here; further: potency means the concentration at half of the fitted maximal effect; % of control where 0% means no effect; nearly all actives have a fitted effect of over 65% in size
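PINK1 protein, normally rapidly degraded, was detected by immunofluorescence after 24 hour compound treatment of a stable cell line. Titration data (5 concentrations) came from laser-scanning cytometry, with CCCP-treated wells as controls.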
BRCA1 expr act: qHTS Assay to Identify Small Molecule Activators of BRCA1 Expression; MCF7-BRCA1-FFLuc reporter, luminescence, 48 h; response scale: scaled: vehicle 0%, 10 µM genistein 100%; 1.1% of 380,000 active; Potency, µM (titrated, usually from 46.1 µM), inactives show at the top dose activation, hits mostly activators; AID 624202, 2012; further: potency means the concentration at half of the fitted maximal effect; nearly all actives have a fitted effect of over 80% in size
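48 h compound treatment of MCF7-BRCA1-FFLuc cells (phenol-red free MEM, 37 °C), then 15 min with luciferase substrate and luminescence imaging.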
Akt phos inh: HTS Assay for Inhibitors of Akt Phophorylation: Primary Screen | Neuro2A IGF-stimulated pAkt S473 HTRF, 20 min; hits give low values | activity change, % for hits at 50 µM | 0.32% of 360,000 active | AID 651550, 2012; in the data active means activity change below about -80%; inconclusive means mostly about -51% to -80%; further: on the % scale 0 is the no-effect control and ±100 the full control effect
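Single-point screen (50 µM final compound) in Neuro2A cells stimulated 20 min with 6 nM IGF at 37 deg C. After lysis, Ser473-phosphorylated Akt read by HTRF (ex 330 nm, em 615/665 nm) as the 665/615 ratio.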
The depositor's hits bear a star; i = inactive; ? = inconclusive; nt = no result shown; [ ] = another dose, or the depositor's remark. Rows were chosen to be rich in hits. Some 1.5% of all compounds tested hit in one or more screens of this group. Unless noted, the call rests on the fitted dose curve; in most records, active means well fitted curve in the direction sought with a large enough effect; inconclusive means small, poorly fitted or top-dose-only effect, or another doubt; inactive means no such curve, though single readings can be large; an effect the other way counts as inactive or inconclusive.

SMILES	TCR activator	PINK1 expr mod	BRCA1 expr act	Akt phos inh
COc1ccc(O)c(CN2CCC3(CC2)c2ccccc2[C@@H](NC(=O)c2cccc(F)c2)[C@@H]3OC)c1	nt	0%	nt	nt
COCC(=O)n1nc(-c2ccc(C)cc2)nc1NCc1ccc(F)cc1	-2%	16%	10µM*	i
O=C(NCC1CCC2(CCN(Cc3cnn(-c4ccc(F)cc4)c3)CC2)O1)c1ccccc1 (centres undefined)	nt	0%	nt	nt
Cc1ccc(-c2nc(C#N)c(NCCc3ccccn3)o2)cc1	0%	1%	3.5µM*	i
C=CCNc1nc(Nc2ccccc2F)nc(OCC)n1	-6%	-1%	10µM*	i
O=C(NCC1Cc2cccc(-c3nccs3)c2O1)c1ccnc(Cl)c1 (centres undefined)	nt	1%	nt	nt
N#CC(C#N)C(c1ccsc1)c1c(-c2ccccc2)[nH][nH]c1=O (centres undefined)	-4%	-1%	-23%	-108%*
O=C(CSc1ncn(-c2ccccc2)n1)Nc1nncs1	0%	4%	2%	i
CCC(O)CNC(=O)c1cnn(-c2nccc(-c3cc(C)sc3C)n2)c1C1CC1 (centres undefined)	nt	5%	nt	nt
CCOC(=O)c1c(C)[nH]c(C(C)=NNC(=O)c2cccs2)c1C	0%	9%	2.8µM*	i
Cc1c(C(=O)N(C)Cc2nccs2)sc2ncnc(NCC3CCCO3)c12 (centres undefined)	nt	2%	nt	nt
c1ccc(CN=C2NN=C(c3ccccc3)CS2)cc1	-1%	1%	68%	i
COCC(=O)Nc1cc(C(=O)N2CCc3c([nH]c4ccccc34)C2)cc2nc(-c3ccccc3)n(C)c12	nt	1%	nt	nt
COc1cc2c(NC3CCN(C)CC3)nc(N3CCCN(C)CC3)nc2cc1OCCCCCCN(C)C	nt	-1%	-37%	nt
COc1ccc(-n2nc(C(=O)NCC(=O)N3CCCCC3)c3ccccc3c2=O)c(OC)c1	1%	2%	13µM*	i
CC(C)(C)Cc1nnc(NC(=O)Cc2ccc([N+](=O)[O-])cc2)s1	-2%[46.1 µM]	0%	-27%	i
Cc1ccc(N=Nc2c(C)[nH]n(C(N)=S)c2=O)cc1C	-7%[46.1 µM]	0%	49%	i
O=C(NNC(=S)Nc1ccccc1Cl)c1ccccc1	-4%	-1%	13µM*	i
O=C(Cc1ccccc1Cl)NO	nt	1%	29%	nt
O=C(Nc1ccc2c(c1)oc1ccccc12)c1ccc2c(c1)OCO2	-3%	10%[38.3 µM]	91%	i
CC1CC1C(=O)Nc1ccc(-c2ccccc2)cc1 (centres undefined)	1%[46.1 µM]	7%	2.5µM*	i
CCN(Cc1ccncc1)Cc1ccc2c(c1)CN(C(=O)c1ccccc1)CCO2	nt	-1%	nt	nt
CCOC(=O)c1nnn(-c2nonc2N)c1-c1ccc(OC)cc1	-9%	0%	5%	-110%*
S=C(NNc1ccnc2cc(Cl)ccc12)Nc1ccc(Cl)cc1Cl	1%	8.9µM*	-52%	i
Clc1ccc(C=NN2CCCCCC2)cc1Cl	8%	23%	8.9µM*	i
SMILES	TCR activator	PINK1 expr mod	BRCA1 expr act	Akt phos inh
Cc1ccc(-c2nc3ccc(Br)cn3c2Cc2cccc(F)c2)cc1	nt	3%	3.2µM*	i
Cc1onc(-c2ccccc2Cl)c1C(=O)NCc1ccccn1	nt	1%[38.3 µM]	11%	i
Cc1ccc(-c2nn(-c3ccccc3)cc2CO)cc1	5%	2%	7.9µM*	i
Cc1ccc(Nc2cc(-n3cccn3)ncn2)c(C)c1	3%	0%[38.3 µM]	3.2µM*	i
Cc1cc(C)n(CC(O)COc2ccc(Cl)cc2)n1 (centres undefined)	nt	0%	-3%	i
Cc1ccccc1C1(CC(=O)N2CCC[C@H]2C(N)=O)CC(=O)N(C2CCCC2)C1=O (some centres undefined)	nt	1%	nt	nt
COCCN1CCN(C(=O)c2cnn(-c3ncc4c(n3)-c3ccc(OC)cc3CC4)c2C2CC2)CC1	nt	0%	nt	nt
COc1ccc(C(=O)C2CCCN(Cc3cccn3-c3ccccn3)C2)c(OC)c1 (centres undefined)	1%	40µM*	-44%	i
Cc1ccc(NC(=O)c2cc(=O)c3ccccc3o2)c(C)c1	1%[46.1 µM]	-2%	94%	i
CCN=C1NN=C(c2ccc(C)cc2)CS1	5%	-6%[38.3 µM]	2.2µM*	i
